Results as given in the supplement of paper PMC10849652.
About 7,900 targets were measured; listed, in parts, are those with a hit and a random draw of the rest. About 0.6% of all pairs of compound and target were hits.

compound: C#Cc1cccc(Nc2ncnc3cc(OCCOC)c(OCCOC)cc23)c1 [erlotinib]; assay: log2 fold change, soluble protein after heating vs DMSO (PISA); higher = thermal stabilisation; K562 cells, 10 uM, 30 min; active = over 0.2 and 3.5 SD of the protein, either way, in both replicates (recomputed)
Summary of the method: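 K562 cells (2×10^6 cells/mL) were treated with 10 μM compound for 30 min, and aliquots were heated for 3 min over 48°C-58°C. Pooled aliquots were extracted in PBS with 0.5% NP-40 at 4°C, and the supernatant after 21,000xg for 90 min was measured by TMTpro 16plex LC-MS/MS with channel sums equalised. Reported thermal stability, relative to control samples and from duplicates, is a log2 fold change.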

UniProt Q00688, sequence (Q00688 whole entry, looked up): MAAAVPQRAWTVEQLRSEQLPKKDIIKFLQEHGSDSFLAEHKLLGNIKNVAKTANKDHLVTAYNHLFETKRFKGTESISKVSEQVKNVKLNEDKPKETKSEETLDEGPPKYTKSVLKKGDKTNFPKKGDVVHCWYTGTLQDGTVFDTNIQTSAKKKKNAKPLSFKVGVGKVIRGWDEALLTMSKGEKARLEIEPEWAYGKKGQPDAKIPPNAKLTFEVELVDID
UniProt P46976, sequence (P46976 whole entry, looked up): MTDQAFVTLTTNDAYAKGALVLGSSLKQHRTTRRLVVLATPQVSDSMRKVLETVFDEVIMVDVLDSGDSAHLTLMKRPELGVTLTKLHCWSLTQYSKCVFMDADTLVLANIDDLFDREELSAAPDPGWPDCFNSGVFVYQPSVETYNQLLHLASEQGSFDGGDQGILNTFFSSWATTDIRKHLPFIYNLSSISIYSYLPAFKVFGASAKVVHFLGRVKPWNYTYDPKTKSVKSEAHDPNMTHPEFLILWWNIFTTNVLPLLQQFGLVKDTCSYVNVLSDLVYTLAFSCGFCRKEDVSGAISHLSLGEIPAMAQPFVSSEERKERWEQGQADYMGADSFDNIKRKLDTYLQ
UniProt P06865, sequence (P06865 whole entry, looked up): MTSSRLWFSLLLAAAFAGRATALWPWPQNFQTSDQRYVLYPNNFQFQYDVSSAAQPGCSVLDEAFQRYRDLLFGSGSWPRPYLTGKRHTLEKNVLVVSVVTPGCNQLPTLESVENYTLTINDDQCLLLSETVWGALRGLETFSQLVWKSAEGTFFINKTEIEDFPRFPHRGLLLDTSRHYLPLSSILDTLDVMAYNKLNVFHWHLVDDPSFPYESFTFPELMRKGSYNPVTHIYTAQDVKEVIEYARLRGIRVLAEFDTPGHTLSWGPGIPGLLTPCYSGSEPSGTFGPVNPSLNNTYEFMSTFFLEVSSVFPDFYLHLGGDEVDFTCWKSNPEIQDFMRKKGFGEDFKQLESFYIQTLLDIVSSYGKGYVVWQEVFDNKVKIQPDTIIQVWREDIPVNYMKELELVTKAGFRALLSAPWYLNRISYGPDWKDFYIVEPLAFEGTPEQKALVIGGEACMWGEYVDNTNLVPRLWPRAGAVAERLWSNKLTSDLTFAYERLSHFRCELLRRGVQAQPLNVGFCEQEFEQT
UniProt Q53FT3, sequence (Q53FT3 whole entry, looked up): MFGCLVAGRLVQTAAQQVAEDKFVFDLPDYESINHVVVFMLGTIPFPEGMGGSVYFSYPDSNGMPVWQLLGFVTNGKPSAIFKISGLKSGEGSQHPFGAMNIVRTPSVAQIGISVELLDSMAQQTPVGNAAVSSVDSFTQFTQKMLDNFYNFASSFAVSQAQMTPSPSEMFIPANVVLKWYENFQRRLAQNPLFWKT
UniProt Q92538, sequence (Q92538 whole entry, looked up): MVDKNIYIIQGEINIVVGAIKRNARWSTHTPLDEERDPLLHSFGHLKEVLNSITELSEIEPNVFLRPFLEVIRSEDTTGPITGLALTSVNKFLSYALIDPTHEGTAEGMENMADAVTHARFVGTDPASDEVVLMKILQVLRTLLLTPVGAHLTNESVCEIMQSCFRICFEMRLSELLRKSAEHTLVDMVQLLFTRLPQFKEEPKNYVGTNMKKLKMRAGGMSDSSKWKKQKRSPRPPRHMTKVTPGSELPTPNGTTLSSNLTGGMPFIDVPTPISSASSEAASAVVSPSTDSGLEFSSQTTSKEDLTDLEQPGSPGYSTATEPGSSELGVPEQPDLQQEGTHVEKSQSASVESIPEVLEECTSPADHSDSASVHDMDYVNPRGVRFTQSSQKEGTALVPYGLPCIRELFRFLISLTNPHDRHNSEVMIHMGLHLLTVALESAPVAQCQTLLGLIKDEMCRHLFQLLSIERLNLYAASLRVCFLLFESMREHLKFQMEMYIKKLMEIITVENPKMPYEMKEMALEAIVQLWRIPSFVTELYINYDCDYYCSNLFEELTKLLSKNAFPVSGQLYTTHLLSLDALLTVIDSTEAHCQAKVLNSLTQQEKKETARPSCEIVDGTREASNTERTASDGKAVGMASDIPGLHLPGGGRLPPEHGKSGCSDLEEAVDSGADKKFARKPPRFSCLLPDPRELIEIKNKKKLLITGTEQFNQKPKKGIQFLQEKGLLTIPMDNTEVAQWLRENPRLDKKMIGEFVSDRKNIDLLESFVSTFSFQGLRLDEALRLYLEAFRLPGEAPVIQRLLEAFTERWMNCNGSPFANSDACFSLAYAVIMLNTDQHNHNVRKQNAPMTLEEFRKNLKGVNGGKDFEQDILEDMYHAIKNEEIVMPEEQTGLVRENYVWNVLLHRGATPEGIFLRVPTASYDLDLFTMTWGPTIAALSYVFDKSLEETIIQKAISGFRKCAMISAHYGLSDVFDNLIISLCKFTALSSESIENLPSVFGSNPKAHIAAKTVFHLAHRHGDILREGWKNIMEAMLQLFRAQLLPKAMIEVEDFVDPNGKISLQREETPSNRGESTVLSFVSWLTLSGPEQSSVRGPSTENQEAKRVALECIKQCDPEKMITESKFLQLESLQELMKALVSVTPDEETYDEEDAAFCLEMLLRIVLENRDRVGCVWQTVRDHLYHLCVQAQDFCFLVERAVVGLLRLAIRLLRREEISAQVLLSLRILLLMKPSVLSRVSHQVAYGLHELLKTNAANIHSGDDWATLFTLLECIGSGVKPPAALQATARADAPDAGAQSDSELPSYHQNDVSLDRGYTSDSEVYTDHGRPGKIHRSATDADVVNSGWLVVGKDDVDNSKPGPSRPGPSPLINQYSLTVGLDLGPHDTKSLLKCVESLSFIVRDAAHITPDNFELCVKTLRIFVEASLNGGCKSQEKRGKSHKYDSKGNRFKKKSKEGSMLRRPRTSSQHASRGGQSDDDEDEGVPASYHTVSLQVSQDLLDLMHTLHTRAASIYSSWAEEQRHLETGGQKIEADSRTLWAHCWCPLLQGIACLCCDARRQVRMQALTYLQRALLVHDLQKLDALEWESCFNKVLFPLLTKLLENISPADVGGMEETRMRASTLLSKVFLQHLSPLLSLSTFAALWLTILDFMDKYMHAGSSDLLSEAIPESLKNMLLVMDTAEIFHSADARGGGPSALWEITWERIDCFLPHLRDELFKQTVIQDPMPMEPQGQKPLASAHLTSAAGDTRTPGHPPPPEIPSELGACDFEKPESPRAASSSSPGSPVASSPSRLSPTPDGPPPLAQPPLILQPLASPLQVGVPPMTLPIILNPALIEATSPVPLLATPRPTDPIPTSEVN
UniProt P49448, sequence (P49448 whole entry, looked up): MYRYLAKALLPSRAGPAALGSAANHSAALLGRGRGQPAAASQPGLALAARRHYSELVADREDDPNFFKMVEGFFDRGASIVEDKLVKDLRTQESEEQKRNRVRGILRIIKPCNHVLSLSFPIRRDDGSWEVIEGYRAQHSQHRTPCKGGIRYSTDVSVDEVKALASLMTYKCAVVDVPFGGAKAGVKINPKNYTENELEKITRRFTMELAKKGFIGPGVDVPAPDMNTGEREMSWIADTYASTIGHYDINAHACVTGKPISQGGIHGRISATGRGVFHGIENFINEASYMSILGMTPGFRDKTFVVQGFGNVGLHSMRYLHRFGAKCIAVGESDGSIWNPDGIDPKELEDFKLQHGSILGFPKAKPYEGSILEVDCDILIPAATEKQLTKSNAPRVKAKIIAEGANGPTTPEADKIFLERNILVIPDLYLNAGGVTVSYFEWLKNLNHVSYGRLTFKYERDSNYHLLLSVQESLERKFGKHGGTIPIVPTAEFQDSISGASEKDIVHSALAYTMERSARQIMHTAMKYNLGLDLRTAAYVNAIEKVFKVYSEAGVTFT
UniProt P36969, sequence (P36969 whole entry, looked up): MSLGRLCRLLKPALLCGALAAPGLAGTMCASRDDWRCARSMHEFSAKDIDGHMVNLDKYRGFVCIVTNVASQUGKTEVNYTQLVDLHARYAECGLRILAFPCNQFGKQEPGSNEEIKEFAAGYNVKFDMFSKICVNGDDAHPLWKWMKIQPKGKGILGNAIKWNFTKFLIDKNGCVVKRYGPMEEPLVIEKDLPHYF
UniProt O00291, sequence (O00291 whole entry, looked up): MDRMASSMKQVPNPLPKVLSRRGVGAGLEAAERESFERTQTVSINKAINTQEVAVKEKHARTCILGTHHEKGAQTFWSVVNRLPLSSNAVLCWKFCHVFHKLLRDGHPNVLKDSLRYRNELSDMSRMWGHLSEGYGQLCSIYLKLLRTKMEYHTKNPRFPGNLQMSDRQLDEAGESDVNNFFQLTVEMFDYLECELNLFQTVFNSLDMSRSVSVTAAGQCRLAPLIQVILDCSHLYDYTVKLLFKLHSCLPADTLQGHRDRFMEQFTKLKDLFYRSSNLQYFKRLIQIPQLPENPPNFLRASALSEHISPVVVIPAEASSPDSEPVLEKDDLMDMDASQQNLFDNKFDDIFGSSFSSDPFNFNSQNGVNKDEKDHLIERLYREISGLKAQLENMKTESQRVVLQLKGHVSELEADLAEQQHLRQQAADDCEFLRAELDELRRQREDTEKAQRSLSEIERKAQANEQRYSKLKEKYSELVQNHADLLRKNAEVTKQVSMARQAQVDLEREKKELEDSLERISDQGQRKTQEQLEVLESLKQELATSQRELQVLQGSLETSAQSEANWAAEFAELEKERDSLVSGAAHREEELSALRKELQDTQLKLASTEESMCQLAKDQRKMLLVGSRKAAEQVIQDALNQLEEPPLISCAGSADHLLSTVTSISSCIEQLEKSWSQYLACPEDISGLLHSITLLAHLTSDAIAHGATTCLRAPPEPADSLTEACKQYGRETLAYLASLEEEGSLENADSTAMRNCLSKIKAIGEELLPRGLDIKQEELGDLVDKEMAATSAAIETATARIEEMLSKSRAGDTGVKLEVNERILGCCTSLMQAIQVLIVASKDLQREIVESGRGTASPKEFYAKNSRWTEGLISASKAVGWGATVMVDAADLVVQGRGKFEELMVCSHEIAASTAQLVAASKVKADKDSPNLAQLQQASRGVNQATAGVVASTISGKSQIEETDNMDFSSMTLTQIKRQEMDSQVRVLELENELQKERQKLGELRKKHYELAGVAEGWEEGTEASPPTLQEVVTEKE

log2 fold change, inactive:
FKBP3 (UniProt Q00688) -0.001, GPX4 (UniProt P36969) -0.021, HEXA (UniProt P06865) 0.012, HECTD1 (UniProt Q9ULT8) 0.009, GLUD2 (UniProt P49448) 0.009, GBF1 (UniProt Q92538) -0.012, HIKESHI (UniProt Q53FT3) 0.004, HBZ (UniProt P02008) -0.013, HIP1 (UniProt O00291) 0.018, HADHB (UniProt P55084) -0.057, GTPBP6 (UniProt O43824) -0.091, GOLPH3 (UniProt Q9H4A6) 0.008, GSTO1 (UniProt P78417) -0.009, GYG1 (UniProt P46976) -0.064, ICMT (UniProt O60725) 0.059, FANCD2 isoform 1 (UniProt Q9BXW9) 0.077, GMEB1 (UniProt Q9Y692) 0.106, GALNT2 (UniProt Q10471) -0.052, GCC2 (UniProt Q8IWJ2) -0.062, HAX1 (UniProt O00165) 0.07, GGT7 (UniProt Q9UJ14) 0.012, HDAC7 isoform 5 (UniProt Q8WUI4) 0.025, HSPA8 (UniProt E9PK54) -0.008
